Laboratory results from PubChem BioAssay (EPA / NIEHS).
Results filed as inconclusive are left out. Active and inactive are the calls of the source. Rule for the calls, unless noted: active = hit-call score of the fitted dose curve at least 0.9, where 1 is the maximum; inactive = score below 0.9.

Tests used:
[1] = ACEA_ER_80hr: ACEA Biosciences xCELLigence Real-Time Cell Analysis on Estrogen Receptor Agonism for Proliferation (AID 2282667; active = hit-call score of the fitted dose curve at least 0.9, where 1 is the maximum); settings: T47D proliferation, impedance (xCELLigence), 80 h
How it was run: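 T-47D cells monitored by electrical impedance (xCELLigence) with compound present throughout; 80 h timepoint, positive-direction fitting versus DMSO. Eight-point 1:4 dilutions from 100 uM final, duplicate plates.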

[2] = ATG_CRE_CIS: Attagene CIS-FACTORIAL HepG2 Assay for human cAMP Responsive Element (CRE) binding protein 3 (AID 2282926); settings: HepG2 CRE cis-reporter, Attagene multiplexed mRNA; actives raise or lower the signal
How it was run: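 Induced reporter mRNA from a CRE cis element, measured in HepG2 among many multiplexed units at 24 h. Detection used RT-PCR plus capillary electrophoresis of fluorescent fragments; DMSO served as negative control.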

[3] = target: CCAAT/enhancer-binding protein beta (Homo sapiens) (UniProt P17676); assay: ATG_C_EBP_CIS: Attagene CIS-FACTORIAL HepG2 Assay for human CCAAT/Enhancer Binding Protein (C/EBP) beta (AID 2282927); settings: HepG2 Attagene cis-factorial transcription factor reporter; actives raise or lower the signal
How it was run: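 HepG2, transient MRTU transfection, 24 h treatment. RT-PCR plus CE fluorescence; DMSO negative control, bidirectional fit.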

[4] = ATG_CMV_CIS: Attagene CIS-FACTORIAL HepG2 Assay for human CMV (Internal Marker) (AID 2282928); settings: HepG2 CMV promoter reporter, transcription factor profiling; actives raise or lower the signal;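 note: endpoint acts as a background internal control marker rather than a target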
How it was run: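 Reporter transcripts from transfected HepG2 cells are isolated after 24 h of chemical dosing, reverse-transcribed and amplified. Fragments labeled with 6-FAM are cut with HpaI and quantified by capillary electrophoresis; DMSO defines baseline.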

[5] = ATG_DR4_LXR_CIS: Attagene CIS-FACTORIAL HepG2 Assay for human Liver X Receptor (LXR), DR4 submotif (AID 2282929); settings: HepG2 Attagene DR4 cis-reporter, mRNA transcription; actives raise or lower the signal
How it was run: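 After transient transfection with multiplexed cis-promoter reporter units, HepG2 cells received test chemicals for 24 h. Reporter mRNA induction, detected by fluorescence after RT-PCR and capillary electrophoresis, was scored relative to DMSO.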

[6] = target: Aryl hydrocarbon receptor (Homo sapiens) (UniProt P35869); assay: ATG_Ahr_CIS: Attagene CIS-FACTORIAL HepG2 Assay for human Aryl Hydrocarbon Receptor (Ahr) (AID 2282930); settings: HepG2 AhR cis-factorial reporter transcription; actives raise or lower the signal
How it was run: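 Endogenous factor activity is tracked through cis-promoter reporter units transfected into HepG2 cells. Transcript levels at 24 h are read by fluorescent RT-PCR and capillary electrophoresis, with activity in either direction scored relative to DMSO.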

[7] = ATG_AP_1_CIS: Attagene CIS-FACTORIAL HepG2 Assay for human Activator Protein 1 (AP-1) (AID 2282931); settings: HepG2 Attagene cis-factorial AP-1 reporter mRNA; actives raise or lower the signal
How it was run: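 After 24 h incubation with test chemical, RNA from transfected HepG2 cells was reverse-transcribed, amplified, fluorescently labelled and digested before capillary electrophoresis. Reporters were driven by cis-regulatory promoters; activity fitted bidirectionally versus DMSO.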

[8] = ATG_AP_2_CIS: Attagene CIS-FACTORIAL HepG2 Assay for human Activator Protein 2 (AP-2) (AID 2282932); settings: HepG2 AP-2 cis-reporter, Attagene transcription factor profiling; actives raise or lower the signal
How it was run: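 Read-out: fluorescent reporter mRNA via RT-PCR and capillary electrophoresis, 24 h post-dose in transiently transfected HepG2. Endogenous factors drive cis-promoter reporters; gain or loss of signal fitted bidirectionally against DMSO.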

[9] = ATG_BRE_CIS: Attagene CIS-FACTORIAL HepG2 Assay for human Bone Morphogenetic Protein (BMP) Response Element (BRE) (AID 2282933); settings: HepG2 BMP response element reporter, Attagene transcription factor profiling; actives raise or lower the signal
How it was run: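 Fluorescence-labelled reporter cDNA fragments, separated by capillary electrophoresis, gave the signal for this component of a 52-readout multiplex. HepG2 cells were transfected, exposed to chemicals for 24 h, and compared with DMSO using bidirectional fitting.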

[10] = target: Retinoic acid receptor alpha (Homo sapiens) (UniProt P10276); assay: ATG_DR5_RAR_CIS: Attagene CIS-FACTORIAL HepG2 Assay for human Retinoic Acid Receptor Alpha (RARE), DR5 submotif (AID 2282934); settings: HepG2 Attagene cis-factorial RARE DR5 reporter, mRNA; actives raise or lower the signal
How it was run: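 After 24 h of chemical exposure, transiently transfected HepG2 cells were lysed for total RNA; the DR5-regulated reporter transcript was quantified via RT-PCR and capillary electrophoresis, with activity fitted bidirectionally against DMSO.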

[11] = target: Transcription factor E2F1 (Homo sapiens) (UniProt Q01094); assay: ATG_E2F_CIS: Attagene CIS-FACTORIAL HepG2 Assay for human E2F Transcription Factor 1 (AID 2282935); settings: HepG2 Attagene cis-reporter, E2F reporter RNA transcripts; actives raise or lower the signal
How it was run: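 Transient MRTU transfection of HepG2; 24 h compound exposure; RNA → oligo(dT) RT → PCR → FAM label → HpaI cut → CE fluorescence. Gain/loss of signal fit against DMSO.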

[12] = ATG_E_Box_CIS: Attagene CIS-FACTORIAL HepG2 Assay for human Enhancer Box (E-box) (AID 2282936); settings: HepG2 E-box cis-reporter transcription, actives raise or lower the signal
How it was run: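 Transiently transfected HepG2, endogenous TF-driven reporters, 24 h dosing. Readout: RT-PCR plus capillary electrophoresis of fluorescent reporter fragments. Gain or loss of signal fitted bidirectionally against DMSO baseline.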

[13] = ATG_M_61_CIS: Attagene CIS-FACTORIAL HepG2 Assay for M61 Transcription Factor (Internal Marker) (AID 2282937); settings: HepG2 Attagene CIS-FACTORIAL M61 internal marker reporter; actives raise or lower the signal
How it was run: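 Using transiently transfected HepG2 liver cells, reporter transcript levels were assessed 24 h post-dosing by RT-PCR and capillary electrophoresis. Changes in either direction were fitted relative to DMSO controls.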

[14] = ATG_EGR_CIS: Attagene CIS-FACTORIAL HepG2 Assay for human Early Growth Response 1 (EGR1) (AID 2282938); settings: HepG2 Attagene CIS-FACTORIAL EGR reporter mRNA; actives raise or lower the signal
How it was run: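 Fluorescent capillary-electrophoresis signal of reporter cDNA fragments serves as read-out. HepG2 cells bear transiently transfected cis-promoter reporter units and are exposed 24 h; gain- or loss-of-signal is fitted against DMSO.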

[15] = ATG_M_19_CIS: Attagene CIS-FACTORIAL HepG2 Assay for M19 Transcription Factor (Internal Marker) (AID 2282939); settings: HepG2 Attagene CIS-FACTORIAL M19 internal marker reporter; actives raise or lower the signal
How it was run: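 HepG2, MRTU transient transfection, 24 h dosing. Total RNA → RT-PCR → 6-FAM primer extension → HpaI digest → CE fluorescence. Bidirectional curve fit, DMSO negative control.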

[16] = ATG_ERE_CIS: Attagene CIS-FACTORIAL HepG2 Assay for Estrogen Response Element (ERE) (AID 2282940); settings: HepG2 ERE cis-reporter, Attagene RNA transcript; actives raise or lower the signal
How it was run: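 After a 24 h chemical treatment, RNA from reporter-transfected HepG2 cells is reverse-transcribed, PCR-amplified and fluorescently labelled. Fragments separated by capillary electrophoresis give reporter signal; DMSO serves as negative control.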

[17] = ATG_Ets_CIS: Attagene CIS-FACTORIAL HepG2 Assay for human Erythroblast Transformation Specific (ETS) (AID 2282941); settings: HepG2 ETS cis-reporter transcription, actives raise or lower the signal
How it was run: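 Bidirectional fit versus DMSO of reporter mRNA signal, detected by RT-PCR and capillary electrophoresis in HepG2 cells transiently transfected with cis-element reporters and dosed 24 h.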

[18] = target: Hepatocyte nuclear factor 3-beta (Homo sapiens) (UniProt Q9Y261); assay: ATG_FoxA2_CIS: Attagene CIS-FACTORIAL HepG2 Assay for human Forkhead box A2 (FOXA2) (AID 2282942); settings: HepG2 cis-reporter transcription factor activity, 24 h; actives raise or lower the signal
How it was run: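 Fluorescence signal of reporter cDNA fragments, separated by capillary electrophoresis, reflects endogenous transcription factor activity in transfected HepG2 after 24 h. Both increases and decreases fitted against DMSO.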

[19] = ATG_FoxO_CIS: Attagene CIS-FACTORIAL HepG2 Assay for human Forkhead box O (FoxO) (AID 2282943); settings: HepG2 Attagene cis-reporter, FoxO element, mRNA; actives raise or lower the signal
How it was run: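 Transfected HepG2 reporter cells exposed to test chemical for 24 h; reporter RNA measured by reverse transcription, PCR and fluorescent capillary electrophoresis; curves fitted for increases and decreases against DMSO.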

[20] = ATG_GATA_CIS: Attagene CIS-FACTORIAL HepG2 Assay for human GATA Binding Protein (AID 2282944); settings: HepG2 GATA cis-element reporter, Attagene multiplex mRNA; actives raise or lower the signal
How it was run: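 Cells: HepG2, transiently transfected with cis-regulated reporter transcription units. Exposure: 24 h. Detection: RT-PCR plus capillary electrophoresis of FAM-labeled fragments. Analysis: bidirectional, DMSO as baseline.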

Measured: AC50

Sequence of Retinoic acid receptor alpha (Homo sapiens) (P10276 whole entry, looked up): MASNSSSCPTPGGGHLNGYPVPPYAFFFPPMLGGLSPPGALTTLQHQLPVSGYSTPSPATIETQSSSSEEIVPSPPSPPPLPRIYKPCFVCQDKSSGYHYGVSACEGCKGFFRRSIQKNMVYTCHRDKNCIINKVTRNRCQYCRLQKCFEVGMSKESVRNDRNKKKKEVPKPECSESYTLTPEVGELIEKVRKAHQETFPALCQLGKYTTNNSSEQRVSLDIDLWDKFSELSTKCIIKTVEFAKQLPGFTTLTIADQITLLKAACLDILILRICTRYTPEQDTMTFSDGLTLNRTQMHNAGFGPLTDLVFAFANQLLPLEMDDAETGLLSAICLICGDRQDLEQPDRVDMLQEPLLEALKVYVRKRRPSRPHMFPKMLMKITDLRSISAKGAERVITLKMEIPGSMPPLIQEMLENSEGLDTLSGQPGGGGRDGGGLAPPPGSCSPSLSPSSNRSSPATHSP
Sequence of Hepatocyte nuclear factor 3-beta (Homo sapiens) (Q9Y261 whole entry, looked up, the tested form may be a part): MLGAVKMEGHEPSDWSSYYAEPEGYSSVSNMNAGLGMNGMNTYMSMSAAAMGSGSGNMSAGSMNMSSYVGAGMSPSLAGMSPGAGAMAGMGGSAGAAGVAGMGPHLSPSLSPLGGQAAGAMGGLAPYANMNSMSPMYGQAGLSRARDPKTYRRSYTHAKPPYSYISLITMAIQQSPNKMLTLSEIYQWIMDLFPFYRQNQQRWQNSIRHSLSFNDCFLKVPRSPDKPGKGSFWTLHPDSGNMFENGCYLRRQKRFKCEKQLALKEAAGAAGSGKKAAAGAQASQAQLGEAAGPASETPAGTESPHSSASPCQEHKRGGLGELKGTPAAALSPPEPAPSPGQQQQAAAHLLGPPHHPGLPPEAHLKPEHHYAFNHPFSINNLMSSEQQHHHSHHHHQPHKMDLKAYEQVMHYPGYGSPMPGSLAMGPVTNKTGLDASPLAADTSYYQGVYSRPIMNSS
Sequence of CCAAT/enhancer-binding protein beta (Homo sapiens) (P17676 whole entry, looked up): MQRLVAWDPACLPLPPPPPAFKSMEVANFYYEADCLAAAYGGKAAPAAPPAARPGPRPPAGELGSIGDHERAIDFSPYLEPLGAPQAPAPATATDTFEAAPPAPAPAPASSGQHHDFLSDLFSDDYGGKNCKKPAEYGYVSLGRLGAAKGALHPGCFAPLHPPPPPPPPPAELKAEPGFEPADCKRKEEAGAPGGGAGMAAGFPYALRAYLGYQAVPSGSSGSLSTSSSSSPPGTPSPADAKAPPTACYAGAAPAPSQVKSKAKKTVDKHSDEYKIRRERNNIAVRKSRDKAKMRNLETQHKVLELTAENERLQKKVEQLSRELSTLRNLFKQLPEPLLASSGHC
Sequence of Transcription factor E2F1 (Homo sapiens) (Q01094 whole entry, looked up): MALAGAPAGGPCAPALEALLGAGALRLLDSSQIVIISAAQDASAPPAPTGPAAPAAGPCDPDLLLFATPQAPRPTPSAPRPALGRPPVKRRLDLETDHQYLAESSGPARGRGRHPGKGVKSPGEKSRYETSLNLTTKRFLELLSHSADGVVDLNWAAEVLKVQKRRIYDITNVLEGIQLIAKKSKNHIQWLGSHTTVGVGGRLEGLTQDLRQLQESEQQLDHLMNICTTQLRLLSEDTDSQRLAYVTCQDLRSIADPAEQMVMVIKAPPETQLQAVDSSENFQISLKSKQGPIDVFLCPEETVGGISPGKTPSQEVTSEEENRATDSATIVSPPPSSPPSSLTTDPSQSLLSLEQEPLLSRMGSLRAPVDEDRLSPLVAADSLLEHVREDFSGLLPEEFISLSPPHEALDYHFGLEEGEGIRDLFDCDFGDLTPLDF
Sequence of Aryl hydrocarbon receptor (Homo sapiens) (P35869 whole entry, looked up): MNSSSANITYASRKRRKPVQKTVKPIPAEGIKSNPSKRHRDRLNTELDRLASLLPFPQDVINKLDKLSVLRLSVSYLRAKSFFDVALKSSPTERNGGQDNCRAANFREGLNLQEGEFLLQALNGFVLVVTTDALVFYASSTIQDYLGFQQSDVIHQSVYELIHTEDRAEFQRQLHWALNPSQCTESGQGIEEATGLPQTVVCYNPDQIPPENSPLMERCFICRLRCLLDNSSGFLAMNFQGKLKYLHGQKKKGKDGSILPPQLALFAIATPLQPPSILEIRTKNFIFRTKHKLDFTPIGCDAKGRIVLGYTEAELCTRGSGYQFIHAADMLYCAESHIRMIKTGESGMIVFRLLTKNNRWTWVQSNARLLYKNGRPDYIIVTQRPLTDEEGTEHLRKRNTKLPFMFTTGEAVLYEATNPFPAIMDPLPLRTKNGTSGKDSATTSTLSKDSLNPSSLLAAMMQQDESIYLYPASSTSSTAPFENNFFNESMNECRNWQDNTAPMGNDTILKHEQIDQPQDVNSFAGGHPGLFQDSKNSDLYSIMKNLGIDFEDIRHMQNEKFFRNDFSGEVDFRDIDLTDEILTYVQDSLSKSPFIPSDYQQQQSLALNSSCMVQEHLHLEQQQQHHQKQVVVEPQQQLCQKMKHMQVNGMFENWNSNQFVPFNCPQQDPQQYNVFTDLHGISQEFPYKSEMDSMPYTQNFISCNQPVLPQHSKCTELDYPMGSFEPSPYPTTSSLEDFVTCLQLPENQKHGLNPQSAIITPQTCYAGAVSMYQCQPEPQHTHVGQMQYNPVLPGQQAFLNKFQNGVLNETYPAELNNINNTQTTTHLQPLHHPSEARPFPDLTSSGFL

C=C(C)C1CC=C(C)C(OC(C)=O)C1 (centres undefined)
inactive: all assays above

C=C(C)OC(C)=O
not listed: [18]
inactive: all other assays above

CC(C)(C)C1CCC(=O)CC1
active: [5] 160 µM
inactive: all other assays above

Nc1cccc(N)n1
active: [6] 52.3 µM
inactive: all other assays above

CC(C)CCCCCOC(=O)CS
inactive: all assays above

Nc1ccc(Cl)c(N)c1
active: [6] 6.09 µM
not listed: [20]
inactive: all other assays above

CCc1occc(=O)c1O
active: [6] 65.6 µM
not listed: [20]
inactive: all other assays above

Cc1ccc(C)c(OCCCC(C)(C)C(=O)O)c1
active: [16] 75.2 µM
inactive: all other assays above

COc1cc(O)c(C(=O)c2ccccc2)cc1S(=O)(=O)O
active: [16] 56 µM
inactive: all other assays above

N#Cc1ccc(C2CCCc3cncn32)cc1 (centres undefined)
active: [1] 0.829 µM | [16] 25.4 µM
inactive: all other assays above

CC1=CC(C)C(C=O)CC1 (centres undefined)
active: [6] 8.87 µM | [16] 27.2 µM
inactive: all other assays above

CC(=O)c1ccccc1O
inactive: all assays above

CCCCC(C=O)CC (centres undefined)
inactive: all assays above

CCCCCCCCCCCCCC(=O)OC(C)C
inactive: all assays above

CC(C)OC(=O)c1ccccc1
not listed: [16]
inactive: all other assays above

CCCC(C)C(=O)OCC (centres undefined)
not listed: [18]
inactive: all other assays above

Clc1cccnc1
not listed: [20]
inactive: all other assays above

Cc1c[nH]c(=O)[nH]c1=O
not listed: [18]
inactive: all other assays above

C=CCCCCCCCCC=O
active: [16] 88.7 µM
inactive: all other assays above

CCCCOCCOC(=O)COc1ccc(Cl)cc1Cl
active: [1] 10.8 µM
not listed: [18]
inactive: all other assays above

Nc1ncnc2nc[nH]c12
not listed: [18]
inactive: all other assays above

CC(=O)C(C)C
not listed: [16]
inactive: all other assays above

CCCCCCCCCCCCCc1ccccc1
not listed: [15]
inactive: all other assays above

CC(=O)OC1CCCCC1
not listed: [15] | [20]
inactive: all other assays above

c1ccc(-c2nc3ccccc3[nH]2)cc1
not listed: [18] | [20]
inactive: all other assays above

Cc1cccc(C(C)(C)C)c1O
inactive: all assays above

CC1(C)CC(O)CC(C)(C)N1[O]
active: [4] 26.2 µM | [7] 26.6 µM
not listed: [18]
inactive: all other assays above

CCCCNS(=O)(=O)c1ccccc1
inactive: all assays above

CCOC(=O)/C=C\C(=O)OCC
active: [7] 50.5 µM
inactive: all other assays above

[Cl][Sc]([Cl])[Cl]
active: [6] 0.188 µM
inactive: all other assays above
